Screening results: PubChem, National Center for Advancing Translational Sciences (NCATS)
HTT aggregate: reduces HttQ103-GFP aggregates in PC12 cells; PC12 HttQ103-GFP aggregates, Acumen cytometry, 40 h; Potency, µM (top dose mostly 46.1 µM), without a hit: at the top dose activity change, negative = inhibition, usual class: inhibitors; 220,000 compounds, 1.1% hits; AID 1688; further: on the % scale 0 is the no-effect control and ±100 the full control effect; nearly all actives have a fitted effect of over 60% in size
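Quantitative HTS on tebufenozide-induced (100 nM) PC12 cells stably expressing polyQ103 Huntingtin exon 1–GFP. Reduction of bright GFP aggregates, detected by laser scanning cytometry after lysis, identified actives across the titration.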
PINK1 modulator: modulators of PINK1 expression; PINK1 immunofluorescence, high-content cytometry, 24 h; Potency, µM (doses to about 76.6 µM), inactives show top-dose activation (PINK1 increase), usual class: activators; 410,000 compounds, 0.2% hits; AID 624263; active means well fitted activation curve with a large enough effect; inconclusive means small, poorly fitted or top-dose-only effect; cell line not stated here; further: % of control where 0% means no effect; nearly all actives have a fitted effect of over 65% in size
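Compound titrations (5 concentrations, 24 h) on a stable cell line; DMSO and CCCP controls. Endpoint: fixed-cell PINK1 immunofluorescence with mitochondrial, cell and nuclear markers, scanned by microplate cytometer.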
Epigenetic derep: regulators of epigenetic silencing causing reporter derepression in mouse cells | murine LDR cells, GFP reporter derepression, 30 h | Potency, µM (series often up to 53.9 µM), for the others: at the top dose GFP activation, actives largely listed as activators | 280,000 compounds, 0.2% hits; further: % of control where 0% means no effect; nearly all actives have a fitted effect of over 60% in size
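Murine LDR cells bearing a silenced CMV-driven GFP reporter were exposed to compound for 30 h at 37 C. After PBS washes, GFP-positive cells (20-120 um objects) counted by laser-scanning microplate cytometry.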
Apoferritin bind: binds horse apoferritin like a general anesthetic. P02791. Potency, µM (doses to about 77.5 µM), without a hit: at the highest dose activity change, negative = displacement, most hits filed as inhibitors. 350,000 compounds, 0.074% hits. AID 485281. apoferritin/1-aminoanthracene competitive binding, fluorescence; further: on the % scale 0 is the no-effect control and ±100 the full control effect; nearly all actives have a fitted effect of over 20% in size
Target sequence (P02791 2-175 limits assumed): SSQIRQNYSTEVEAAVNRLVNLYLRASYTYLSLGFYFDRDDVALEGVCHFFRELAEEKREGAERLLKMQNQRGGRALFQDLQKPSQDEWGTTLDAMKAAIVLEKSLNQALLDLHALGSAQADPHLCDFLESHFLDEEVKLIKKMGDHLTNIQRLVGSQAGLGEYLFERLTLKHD
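Probe: 1-aminoanthracene (50% saturated, PBS). Protein: horse-spleen apoferritin, 10 uM. Incubation: 10 min, room temperature. Detection: 380 nm excitation, 535 nm emission. Analysis: normalized response, four-parameter Hill.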
PTAP TSG101 blk: blocks PTAP/TSG101 interaction to inhibit HIV-1 budding. Q99816. Fluorescence polarization, FITC-PTAP peptide / Tsg101 binding. Potency, µM (series often up to 115 µM), without a hit: at the highest dose activity change, negative = inhibition, usual class: inhibitors. 340,000 tested, under 10 active. AID 493005; active means well fitted inhibition curve with a large enough effect in the main read-out, with a control signal flat, not every such curve was filed as active; inconclusive means small, poorly fitted or top-dose-only effect, or effect the other way, or a change in a side signal; inactive means no such curve, though single readings can be large or run the other way; further: % of control where 0% means no effect
Target sequence (Q99816 whole entry, looked up): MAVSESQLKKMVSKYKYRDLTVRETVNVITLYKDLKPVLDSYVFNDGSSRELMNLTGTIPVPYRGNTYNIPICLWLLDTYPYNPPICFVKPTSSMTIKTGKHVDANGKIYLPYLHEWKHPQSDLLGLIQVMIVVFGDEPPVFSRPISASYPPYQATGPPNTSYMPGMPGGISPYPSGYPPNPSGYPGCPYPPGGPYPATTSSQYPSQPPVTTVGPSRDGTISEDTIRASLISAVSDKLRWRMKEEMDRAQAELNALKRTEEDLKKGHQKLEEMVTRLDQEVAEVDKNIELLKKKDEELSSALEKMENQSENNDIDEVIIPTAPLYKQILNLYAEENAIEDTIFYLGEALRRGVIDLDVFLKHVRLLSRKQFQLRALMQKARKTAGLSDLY
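Tsg101 binding domain (10 uM final) was mixed with compound and a FITC-labeled PTAP peptide (50 nM final) in HEPES pH 7.5 buffer with NaCl, Tween 20, EDTA and TCEP; fluorescence polarization was read after 20 min at r.t.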
HTT cytoprotect: protects HTT-Q103 PC12 cells, measured by ATP. AID 1471. PC12 HTT-Q103 induced, cytoprotection, ATP luminescence, 40 h. 230,000 compounds, 0.14% hits. Potency, µM (doses to about 56.4 µM), for inactives: cytoprotection (ATP increase), hits mostly activators; further: % of control where 0% means no effect; nearly all actives have a fitted effect of over 45% in size
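PC12 cells stably carrying ecdysone-inducible Htt exon 1 (Q103)–GFP were induced with 100 nM tebufenozide (final) alongside library compounds in a dose series. Cytoprotection was scored as retained ATP by ATPlite luminescence.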
An asterisk follows results filed as active; [ ] = another dose, or the depositor's remark. This is one part of a sample in which hits are shown more often than they occur. Unless noted, the call rests on the fitted dose curve; in most records, active means well fitted curve in the direction sought with a large enough effect; inconclusive means small, poorly fitted or top-dose-only effect, or another doubt; inactive means no such curve, though single readings can be large; an effect the other way counts as inactive or inconclusive. Potency means the concentration at half of the fitted maximal effect.

`Cn1nnnc1SCCNCc1ccc(OCc2ccc(Cl)cc2)cc1` gave PINK1 modulator 0.0%, Epigenetic derep -1.1% and Apoferritin bind 28.2µM*.
For N#Cc1c(Sc2ncc(C(F)(F)F)cc2Cl)nsc1C/C=N\OCc1ccccc1Br the results were HTT aggregate 11.4%, PINK1 modulator 0.8%, Epigenetic derep inconclusive, Apoferritin bind 14.1µM*, PTAP TSG101 blk -4.9% and HTT cytoprotect 10.8%[10 µM].
For Cc1cc(-c2nnc3n2N=C(c2ccc(-c4ccccc4)cc2)CS3)n[nH]1 the results were HTT aggregate 7.0%, PINK1 modulator 14.6%, Epigenetic derep 2.1%, Apoferritin bind -21.2%, PTAP TSG101 blk -8.1% and HTT cytoprotect -7.7%.
`CCN(c1ccc(NS(=O)(=O)c2cc(Cl)ccc2Cl)cc1)C(C)C` gave HTT aggregate 10µM*, PINK1 modulator inconclusive, Epigenetic derep 5.7%, Apoferritin bind -23.7%, PTAP TSG101 blk -10.1% and HTT cytoprotect 1.4%[10 µM].
COc1cc(=O)n2c(c1C(=O)N(C)Cc1nccs1)CCN(Cc1cc(C)cc(C)c1)CC2 was read as PINK1 modulator 0.1%.
For CCSc1nnc(NC(=O)C(CC)(C(F)(F)F)C(F)(F)F)s1 the results were HTT aggregate -12.6%[9.22 µM], PINK1 modulator inconclusive, Epigenetic derep 3.6%, Apoferritin bind -16.7%, PTAP TSG101 blk -9.0% and HTT cytoprotect -27.5%.
`COc1cc(/C=C(\C#N)c2nc3ccccc3s2)ccc1OCC(=O)Nc1ccccc1` gave HTT aggregate inconclusive, PINK1 modulator 2.6%, Epigenetic derep 3.16µM*, Apoferritin bind -4.3% and PTAP TSG101 blk inconclusive.
Screening N#Cc1cc([N+](=O)[O-])cnc1N(CCO)CCO returned HTT aggregate 12.6µM*, PINK1 modulator 0.0%, Epigenetic derep -3.0%, Apoferritin bind -9.0%, PTAP TSG101 blk 0.5% and HTT cytoprotect 14.3%[10 µM].
Screening Cc1ccccc1NC1=C/C(=N\S(=O)(=O)c2cccs2)c2ccccc2C1=O returned HTT aggregate 1.41µM*, PINK1 modulator -5.1%, Epigenetic derep 1.1%, Apoferritin bind inconclusive, PTAP TSG101 blk -4.1% and HTT cytoprotect -111.4%.
`Cc1ccc(CN2c3ccccc3-c3nc(SCC(=O)NCc4ccccc4)ncc3S2(=O)=O)cc1` gave PINK1 modulator -0.4%, Epigenetic derep 0.3% and Apoferritin bind -9.5%.
Screening CCOC(=O)c1c(NC(=O)c2cc(=O)c3c(C)cc(C)cc3o2)sc(C)c1C returned PINK1 modulator 1.3%, Epigenetic derep 0.0% and Apoferritin bind -6.2%.
`CCCCc1ccc(Nc2nc(CCC)cc(=O)[nH]2)cc1` gave HTT aggregate 35.5µM*, PINK1 modulator -5.1%, Epigenetic derep 9.6%, Apoferritin bind 2.8%, PTAP TSG101 blk -3.4% and HTT cytoprotect 20.2%[1.9 µM].
For CCC(CO)Nc1ncc([N+](=O)[O-])cc1C#N (centres undefined) the results were HTT aggregate -1.5%, PINK1 modulator 0.9%, Epigenetic derep 0.0%, Apoferritin bind -8.6%, PTAP TSG101 blk -1.7% and HTT cytoprotect -47.2%[10 µM].
`CCCc1n[nH]c2c1/C(=N/O)CC(c1ccccc1)C2` (centres undefined) gave HTT aggregate -20.8%, PINK1 modulator -1.9%, Epigenetic derep 0.9%, Apoferritin bind 7.0%, PTAP TSG101 blk -12.4% and HTT cytoprotect -10.5%[10 µM].
`CCC1CN(CCC(=O)N2CCN(c3ncccn3)CC2)Cc2cc(OC)ccc2O1` (centres undefined) gave PINK1 modulator -0.1%.
`O=C(NNC(=S)Nc1cccc(Cl)c1)c1ccccc1OC(F)F` gave HTT aggregate 11.2µM*, PINK1 modulator inconclusive, Epigenetic derep -1.0%, Apoferritin bind -3.6% and PTAP TSG101 blk -0.1%.
For O=C(NC1CCCC1)c1cnn2c1NC(=C1CC1)C=C2C(F)F the results were PINK1 modulator -0.4%.
CCCC(=O)N1CCN(c2ccc(C(=O)c3ccc(OC)c(Br)c3)cc2F)CC1 was read as HTT aggregate -6.1%, Epigenetic derep 1.6%, Apoferritin bind -9.7% and HTT cytoprotect -3.4%.
Screening COCc1ccc([C@@H]2C[C@H]3CN(Cc4cccnc4)C(=O)[C@]34CCCN24)o1 returned HTT aggregate -28.1%[9.22 µM], PINK1 modulator -0.3%, Epigenetic derep 1.5%, Apoferritin bind -6.0%, PTAP TSG101 blk -5.4% and HTT cytoprotect -18.2%[10 µM].
For OC(C[n+]1ccccc1Cl)c1ccccc1 (centres undefined) the results were PINK1 modulator 0.8%.
For Cc1ccc2[nH]c(=O)c(CN(CCc3ccccc3)C(c3nnnn3Cc3ccco3)C(C)C)cc2c1 (centres undefined) the results were HTT aggregate -2.3%[9.22 µM], PINK1 modulator 2.8%, Epigenetic derep 3.0%, Apoferritin bind -5.7%, PTAP TSG101 blk -4.0% and HTT cytoprotect -37.9%[10 µM].
`CCOc1cccc2cc(C(=O)NCc3cccnc3)c(=O)oc12` gave HTT aggregate 0.1%, PINK1 modulator 11.2µM*, Epigenetic derep 1.2%, Apoferritin bind 35.4%, PTAP TSG101 blk -9.1% and HTT cytoprotect -4.7%[0.074 µM].
Screening CCN1/C(=C/C=C/C=C/C=C/c2sc3ccccc3[n+]2CC)Sc2ccccc21 returned PINK1 modulator inconclusive, Apoferritin bind -13.3% and PTAP TSG101 blk 1.7%.
For Cc1oc2c(c1C(=O)N1CCC(C)CC1)C(=O)c1ccccc1C2=O the results were HTT aggregate 7.08µM*, PINK1 modulator -0.1%, Epigenetic derep 2.7%, Apoferritin bind -14.8% and PTAP TSG101 blk -2.4%.
Screening COc1cccc(CNS(=O)(=O)c2ccc(N3CCCCS3(=O)=O)cc2)c1 returned PINK1 modulator 2.2%, Epigenetic derep -1.0% and Apoferritin bind 10.7%.
Screening CC(=O)c1ccc(NC(=O)Nc2ccc3snnc3c2)cc1 returned PINK1 modulator inconclusive, Epigenetic derep -4.1% and Apoferritin bind -3.8%.
For CS(=O)(=O)c1ccc(NC(=O)COc2ccccc2C(=O)Nc2ccccc2)cc1 the results were PINK1 modulator 0.3%.
Screening CCc1ccc(-c2nc(CSCC(=O)N3CCN(c4ncccn4)CC3)c(C)o2)cc1 returned HTT aggregate 11.2µM*, PINK1 modulator 3.2%, Epigenetic derep 0.0%, Apoferritin bind -8.0%, PTAP TSG101 blk -4.6% and HTT cytoprotect -2.1%.
